From PubChem BioAssay (NCI)
The panel holds about 83,000 compounds, 20% with a hit somewhere; the sample as a whole holds those more often.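 96-well plates, one dose, 48 hours. Percent growth reported; active if below 10.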 The source made the active and inactive calls.

What was measured:
Assay in all cases: NCI-60 one-dose screen, 48 h (100 = growth as untreated, 0 = no growth, -100 = all killed)
SK-MEL-2 melanoma = conditions: 10 µM unless noted
EKVX NSCLC = conditions: 10 µM unless noted
SN12C renal = conditions: 10 µM unless noted
UO-31 renal = conditions: 10 µM unless noted
A498 renal = conditions: 10 µM unless noted
CCRF-CEM leukemia = conditions: 10 µM unless noted
MOLT-4 leukemia = conditions: 10 µM unless noted
TK-10 renal = conditions: 10 µM unless noted
ACHN renal = conditions: 10 µM unless noted
CAKI-1 renal = conditions: 10 µM

Measured: growth

Cc1c(C(C)(C)C)cc(C(C)(C)C)c2c1CN(C)CO2
inactive: SK-MEL-2 melanoma 96.7% | EKVX NSCLC 105% | SN12C renal 107% | UO-31 renal 97% | A498 renal 106% | CCRF-CEM leukemia 93.7% | MOLT-4 leukemia 109%

c1ccc([Se]CCCN2CCN(CCC[Se]c3ccccc3)CC2)cc1
inactive: SK-MEL-2 melanoma 121% | SN12C renal 104% | TK-10 renal 129% | ACHN renal 100% | A498 renal 116% | CCRF-CEM leukemia 105%
active: EKVX NSCLC 1.25% | CAKI-1 renal -23.6%

Cc1ccc(-c2nc3c(N=Nc4ccc(S(N)(=O)=O)cc4)c(N)nn3c(N)c2C#N)cc1
inactive: SK-MEL-2 melanoma 27% | EKVX NSCLC 69.8% | SN12C renal 33.2% | UO-31 renal 69% | CAKI-1 renal 41% | A498 renal 59.3% | CCRF-CEM leukemia 11.9%
active: MOLT-4 leukemia 3.58%

CCN(CC)c1ccc(C2CC(c3cc(OC)c(OC)c(OC)c3)=NN2)cc1 (stereo unspecified)
inactive: SK-MEL-2 melanoma 27.6% | EKVX NSCLC 27.6% | SN12C renal 47.2% | UO-31 renal 36.5% | ACHN renal 75.3%
active: A498 renal -2.94% | MOLT-4 leukemia 7.4%

CC(=O)c1ccc2c(c1)C1C=CCC1[C@H](c1cc3c(cc1Br)OCO3)N2 (stereo partly specified)
inactive: SK-MEL-2 melanoma 16.1% | EKVX NSCLC 34.9% | SN12C renal 43.5% | TK-10 renal 60.6% | ACHN renal 38.6% | CAKI-1 renal 20.3% | A498 renal 13.5%
active: CCRF-CEM leukemia 4.69% | MOLT-4 leukemia 7.5%

COc1cc(/C=C/C(=O)c2ccc(Oc3ncnc4ccccc34)cc2)cc(OC)c1OC
inactive: SK-MEL-2 melanoma 94.6% | EKVX NSCLC 87% | SN12C renal 68.3% | UO-31 renal 51.6% | A498 renal 104% | CCRF-CEM leukemia 36.6% | MOLT-4 leukemia 62.3%

CCCN1C(=O)CSC1=Nc1ccc2cc3ccc(N=C4SCC(=O)N4CCC)cc3nc2c1
active: MOLT-4 leukemia -18.8%
inactive: SK-MEL-2 melanoma 38.1% | EKVX NSCLC 33.8% | SN12C renal 75% | TK-10 renal 56.8% | ACHN renal 36.4% | CAKI-1 renal 36% | A498 renal 63.4% | CCRF-CEM leukemia 31%

CCOc1ccccc1C(=O)N1CCN(c2cc(Cl)cc(Cl)c2)CC1
inactive: SK-MEL-2 melanoma 18.5% | EKVX NSCLC 34.1% | SN12C renal 25.7% | UO-31 renal 24.9% | ACHN renal 21.9%
active: A498 renal 6.38% | CCRF-CEM leukemia 7.43% | MOLT-4 leukemia 7.37%

O=c1[nH]ccc2nc(N3CCC(O)CC3)nc(Nc3cccc(C(F)(F)F)c3)c12
active: MOLT-4 leukemia 1.19%
inactive: SK-MEL-2 melanoma 25.2% | EKVX NSCLC 83% | SN12C renal 61.4% | TK-10 renal 67.6% | ACHN renal 67.6% | CAKI-1 renal 38.6% | A498 renal 93.6% | CCRF-CEM leukemia 13%

O=C(COc1ccc(Cl)cc1)N1CCN(Cc2ccc3c(c2)OCO3)CC1
inactive: SK-MEL-2 melanoma 123% | EKVX NSCLC 85.9% | SN12C renal 91% | UO-31 renal 61.5% | CAKI-1 renal 76.6% | A498 renal 84.5% | CCRF-CEM leukemia 97.4% | MOLT-4 leukemia 100%

O=S(=O)(Nc1cccc2cc(OS(=O)(=O)c3ccccc3)ccc12)c1ccccc1
inactive: SK-MEL-2 melanoma 66.9% | EKVX NSCLC 64% | SN12C renal 70.1% | ACHN renal 85.1% | CAKI-1 renal 71.4% | A498 renal 48.6% | CCRF-CEM leukemia 61.9% | MOLT-4 leukemia 43.3%

COc1cc(CN(c2ccc(Cl)cc2)C2OC(=O)c3ccccc32)cc(OC)c1OC (stereo unspecified)
inactive: SK-MEL-2 melanoma 41.6% | EKVX NSCLC 59.9% | SN12C renal 61.3% | ACHN renal 85.7% | CAKI-1 renal 69.1% | A498 renal 40% | CCRF-CEM leukemia 65.7% | MOLT-4 leukemia 35.4%

O=C(Nc1ccc(-n2ccc3c(NC(=O)c4ccccc4)nccc32)cc1)c1cccc(C(F)(F)F)c1
inactive: SK-MEL-2 melanoma 46.1% | EKVX NSCLC 52.7% | SN12C renal 39.8% | ACHN renal 33.4% | CAKI-1 renal 19.4% | A498 renal 39% | CCRF-CEM leukemia 22.1% | MOLT-4 leukemia 18.6%

C=C1C(=O)O[C@H]2[C@H]1CC/C(COC(=O)c1ccc3ccccc3c1)=C\CC[C@@]1(C)O[C@@H]21
inactive: A498 renal 64.1%
active: SK-MEL-2 melanoma -70.4% | EKVX NSCLC -75.5% | SN12C renal -54% | TK-10 renal -95.9% | ACHN renal -100% | CCRF-CEM leukemia -22.9% | MOLT-4 leukemia -14.1%

CCC1S/C(=N\N=C(/C)c2cccs2)N(c2ccccc2)C1=O (stereo unspecified)
inactive: SK-MEL-2 melanoma 141% | EKVX NSCLC 105% | SN12C renal 135% | ACHN renal 113% | A498 renal 108% | MOLT-4 leukemia 63.9%
active: CCRF-CEM leukemia -39.5%

COc1cc(NS(=O)(=O)c2ccc(N)cc2)ncn1
inactive: SK-MEL-2 melanoma 160% | EKVX NSCLC 102% | SN12C renal 93.8% | TK-10 renal 130% | CAKI-1 renal 94.6% | A498 renal 106% | CCRF-CEM leukemia 105% | MOLT-4 leukemia 99.6%

COCCNC(C(=O)c1ccccc1)c1ccccc1 (stereo unspecified)
inactive: SK-MEL-2 melanoma 107% | EKVX NSCLC 99.2% | SN12C renal 100% | ACHN renal 106% | CAKI-1 renal 102% | A498 renal 88.4% | CCRF-CEM leukemia 101% | MOLT-4 leukemia 98.6%

CC1(C)CC(=O)C2=C(C1)OC1=C(C(=O)CC(C)(C)C1)C2c1ccc(OCc2cn(-c3ccc(F)cc3F)nn2)cc1
inactive: SK-MEL-2 melanoma 93.8% | EKVX NSCLC 99.4% | SN12C renal 99.4% | TK-10 renal 109% | A498 renal 46.9% | CCRF-CEM leukemia 84.9% | MOLT-4 leukemia 77.2%

Cc1ccc(-c2cc(-c3nnc(SCC(=O)c4ccccc4)o3)c3ccccc3n2)cc1
inactive: SK-MEL-2 melanoma 90.7% | EKVX NSCLC 83.4% | SN12C renal 101% | TK-10 renal 61.8% | ACHN renal 93.9% | A498 renal 77% | CCRF-CEM leukemia 100% | MOLT-4 leukemia 95.2%

O=C(Nc1cccc(-n2ccc3c(NC(=O)c4ccccc4)ncnc32)c1)Nc1ccc(Cl)c(C(F)(F)F)c1
inactive: EKVX NSCLC 32.1% | SN12C renal 40.9% | ACHN renal 25.5% | CAKI-1 renal 18.1% | A498 renal 42.9% | CCRF-CEM leukemia 16.4% | MOLT-4 leukemia 15.8%
active: SK-MEL-2 melanoma -8.08%

Cc1cccc[n+]1CCC[n+]1ccccc1C
inactive: SK-MEL-2 melanoma 100% | EKVX NSCLC 94.6% | SN12C renal 101% | TK-10 renal 88% | ACHN renal 109% | A498 renal 109% | CCRF-CEM leukemia 99.6% | MOLT-4 leukemia 86.1%

Cc1[nH]c2ccc(F)cc2c1CCNC(=O)C1CCN(C(=O)c2ccc(-c3ccccc3)cc2)CC1
inactive: SK-MEL-2 melanoma 71.6% | EKVX NSCLC 44.2% | SN12C renal 64.1% | ACHN renal 52.6% | A498 renal 47.9% | CCRF-CEM leukemia 54.1% | MOLT-4 leukemia 26.9%

O=C(NCCNc1nccc(-c2c(-c3cccc(O)c3)nc3sccn23)n1)Nc1cc(C(F)(F)F)cc(C(F)(F)F)c1
inactive: SK-MEL-2 melanoma 110% | EKVX NSCLC 52.2% | SN12C renal 82.8% | ACHN renal 65.9% | CAKI-1 renal 72.3% | A498 renal 86% | CCRF-CEM leukemia 39.1% | MOLT-4 leukemia 60.2%

CC(=O)c1cc2c(c(O)c1C)C(=O)C(=O)c1c(O)cccc1-2
active: SK-MEL-2 melanoma -72.7% | EKVX NSCLC -42.3% | SN12C renal -41.4% | ACHN renal -90.3% | CAKI-1 renal -79.6% | A498 renal -80.6% | CCRF-CEM leukemia 0.77%

COC(OC)C1(c2ccccc2)NC(=O)NC1=O (stereo unspecified)
inactive: SK-MEL-2 melanoma 104% | EKVX NSCLC 112% | SN12C renal 101% | ACHN renal 108% | A498 renal 108% | CCRF-CEM leukemia 112% | MOLT-4 leukemia 89.1%

COc1ccc(/C(=C/c2cc(OC)c(OC)c(OC)c2)[N+](=O)[O-])cc1
inactive: EKVX NSCLC 27.9% | A498 renal 87.4%
active: SK-MEL-2 melanoma -13.2% | SN12C renal 5.64% | TK-10 renal -1.67% | ACHN renal -74% | CCRF-CEM leukemia -7.93% | MOLT-4 leukemia 0.326%

OC(COc1ccccc1Cl)CN1CCN(c2ccc(Cl)cc2)CC1 (stereo unspecified)
inactive: SK-MEL-2 melanoma 126% | EKVX NSCLC 106% | SN12C renal 106% | TK-10 renal 117% | ACHN renal 94.6% | A498 renal 78.6% | CCRF-CEM leukemia 46% | MOLT-4 leukemia 95.3%

O=C(NCCNc1nccc(-c2c(-c3cccc(O)c3)nc3sccn23)n1)c1cccc(C(F)(F)F)c1
inactive: SK-MEL-2 melanoma 62.1% | EKVX NSCLC 91.6% | SN12C renal 83.2% | ACHN renal 66.1% | CAKI-1 renal 75.6% | A498 renal 84.5% | CCRF-CEM leukemia 37.5%

CN(C)C(=O)Nc1nc2cc(Cl)c(Cl)cc2[nH]1
inactive: EKVX NSCLC 57.7% | SN12C renal 51% | TK-10 renal 30.7% | ACHN renal 52.6% | A498 renal 46.7% | CCRF-CEM leukemia 10.3%
active: SK-MEL-2 melanoma -14.7% | MOLT-4 leukemia 8.26%
